Mito fusion yeast: qHTS Assay for Small Molecule Inhibitors of Mitochondrial Division or Activators of Mitochondrial Fusion; Potency, µM (doses to about 46.1 µM), actives largely listed as activators; AID 485298, 2010; S. cerevisiae fusion-defective mutant growth rescue, CellTiterGlo 48 h; 320,000 compounds, 0.23% hits; note: nearly all actives have a fitted effect of over 45% in size
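Luminescent cell viability in 1536-well qHTS format served as the measure of rescued growth in ts fusion-mutant S. cerevisiae cultured on non-fermentable YPEG for 48 hours at 37C.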
Nrf2 inh: Nrf2 qHTS screen for inhibitors; A549 ARE-Fluc reporter, luciferase luminescence, 18-24 h; Potency, µM (series often up to 46 µM), most hits filed as inhibitors; 360,000 compounds, 2.1% hits; AID 504444, 2011; note: nearly all actives have a fitted effect of over 60% in size
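In this cell-based qHTS, ARE-driven firefly luciferase in A549 cells reports Nrf2 activity; the luminescent signal after BugLite lysis is the measured value, with a prior CellTiter-Fluor read for cell health.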
A549 viability: Nrf2 qHTS screen for inhibitors: counterscreen for cytotoxicity; A549 ARE-Fluc cells, CellTiter-Fluor viability, 18-24 h; Potency, µM (top dose mostly 46 µM), most hits filed as inhibitors; 390,000 compounds, 0.16% hits
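Cytotoxicity counterscreen: CellTiter-Fluor fluorescence was measured in A549 ARE_Fluc cells after 18-24 h of compound exposure in a concentration series. The subsequent BugLite luminescent read reports ARE-luciferase activity.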
mIDH1 inhibitor: qHTS for Inhibitors of mutant isocitrate dehydrogenase 1 (IDH1): qHTS. 390,000 compounds, 0.093% hits. Potency, µM (top dose mostly 76.6 µM), actives largely listed as inhibitors. Isocitrate dehydrogenase [NADP] cytoplasmic (Homo sapiens), O75874. IDH1-R132H enzyme, NADPH consumption, diaphorase/resazurin fluorescence; note: nearly all actives have a fitted effect of over 65% in size
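IDH1-R132H (0.5 ug/mL dispensed) in pH 7.5 Tris buffer was preincubated 30 min with compound, then given a substrate mix of 0.016 mM NADPH and 2 mM alpha-KG for 80 min at room temperature; remaining NADPH was read by diaphorase/resazurin fluorescence.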
TrxR1 substrate: qHTS Assay for Substrates of Mammalian Selenoprotein Thioredoxin Reductase 1 (TrxR1): qHTS | Thioredoxin reductase 1, cytoplasmic (Rattus norvegicus), O89049 | purified TrxR1 substrate turnover, NADPH consumption readout | Potency, µM (top dose mostly 114 µM) | 390,000 compounds, 0.01% hits; note: nearly all actives have a fitted effect of over 50% in size
Target sequence (O89049 whole entry, looked up): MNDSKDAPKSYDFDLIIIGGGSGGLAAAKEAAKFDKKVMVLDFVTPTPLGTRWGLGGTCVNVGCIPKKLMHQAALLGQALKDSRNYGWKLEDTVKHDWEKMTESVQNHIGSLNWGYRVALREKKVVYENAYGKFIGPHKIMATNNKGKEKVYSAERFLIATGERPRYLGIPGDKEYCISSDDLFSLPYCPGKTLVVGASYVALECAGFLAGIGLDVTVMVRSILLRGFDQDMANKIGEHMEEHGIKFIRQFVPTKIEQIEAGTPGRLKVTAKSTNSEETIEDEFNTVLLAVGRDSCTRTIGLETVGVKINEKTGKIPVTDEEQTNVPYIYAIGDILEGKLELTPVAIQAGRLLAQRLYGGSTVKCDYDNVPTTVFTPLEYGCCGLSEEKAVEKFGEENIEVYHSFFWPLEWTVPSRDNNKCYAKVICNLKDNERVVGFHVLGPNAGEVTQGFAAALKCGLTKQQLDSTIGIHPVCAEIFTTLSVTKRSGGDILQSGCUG
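Rat TrxR1, dispensed at 90 nM, was prereduced with 400 uM NADPH (final) for 5 min at ~22 deg C, then incubated with compound 15 min before 400 uM selenite. A first-read NADPH fluorescence drop versus no-compound background flagged substrates.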
rTrxR1 inhibitor: qHTS Assay for Inhibitors of Mammalian Selenoprotein Thioredoxin Reductase 1 (TrxR1): qHTS. Potency, µM (titrated, usually from 114 µM), actives largely listed as inhibitors. recombinant rTrxR1, NADPH fluorescence consumption, selenite substrate. 390,000 compounds, 1% hits; note: nearly all actives have a fitted effect of over 65% in size
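Rat TrxR1 (90 nM in the dispensed reagent) was pre-reduced with 400 uM NADPH for 5 min at room temperature, then incubated with compound for 15 min. After 400 uM selenite was added, NADPH fluorescence (Ex 340/Em 450 nm) was followed for 8 min.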
Numbers stand for hits; n = inactive; u = inconclusive; x = no result shown; ! = repeats disagree; [ ] = dose if it differs, or a comment. Sampled rows, rich in hits. Any-hit rate of the full collection: about 3.1%. Calls come from the whole dose curve; as a rule, active = well fitted curve in the direction sought with a large enough effect; inconclusive = small, poorly fitted or top-dose-only effect, or another doubt; inactive = no such curve, though single readings can be large; an effect the other way counts as inactive or inconclusive.

SMILES	Mito fusion yeast	Nrf2 inh	A549 viability	mIDH1 inhibitor	TrxR1 substrate	rTrxR1 inhibitor
COc1cccc(CNC(=O)CN2CCC(c3nc4ccc(C)cc4[nH]3)CC2)c1	n	16µM	n	n	n	n
COc1ccc(NS(=O)(=O)c2ccc(N3CCCCC3)c(N)c2)cc1	u	6.5µM	n	n	n	n
O=C(C[N+]1(CC(O)c2ccccc2)CCOCC1)c1ccccc1 (centres undefined)	x	x	x	x	n	n
Cc1c(F)cccc1NS(=O)(=O)c1cccs1	x	x	n	n	n	n
CCCCN(CC)CCNC(=O)C1CCN(c2nnc(C)c3c(C)n(-c4ccc(C)cc4)nc23)CC1	x	u	23µM	n	n	n
CCCCN(CCC#N)c1ccc(/C=C/c2ccnc3ccccc23)cc1	x	x	x	x	n	n
CCCCN(C(=O)C1CCC(CNS(=O)(=O)c2cccc3nsnc23)CC1)c1ccccc1 (centres undefined)	x	25.9µM	n	n	n	n
Cc1cccc(NC(=S)/N=C(\N)Nc2nc(C)c3ccc(C)cc3n2)c1	n	15µM	u	n	n	n
CCN(CC)C(=O)OCCc1cc2ccccc2c(=O)o1	n	n	n	n	n	40µM
Cc1cc2c3c([nH]c2cc1S(=O)(=O)N1CCC2(CC1)OCCO2)CC(C)(C)CC3=O	n	23.1µM	n	n	n	n
Cn1c2cc(C(=O)O)sc2c2cnn(Cc3ccccc3F)c(=O)c21	x	u	n	x	x	x
COc1ccccc1OCC(=O)NNC(=O)C1CCN(c2ncnc3sc(C)c(C)c23)CC1	n	23µM	n	n	n	n
COC(=O)C(=Cc1ccccc1[N+](=O)[O-])C(=O)OC	n	u	n	n	n	56µM
Cc1cc(NC(=O)COC(=O)c2c(C)noc2C)ccc1Br	n	u	n	n	n	n
CC(C)CS(=O)(=O)c1oc(-c2ccc(F)cc2)nc1S(=O)(=O)c1ccccc1	x	23µM	u	n	n	0.32µM
CN(C(=S)NC1CCCCC1)C1(c2ccccc2Cl)CCCCC1=O (centres undefined)	20µM	u	n	n	n	n
COc1ccc(OCc2nc3ccccc3n2C(C)C)cc1	n	23µM	n	n	n	n
O=C(O)c1ccc(NC(=O)c2cc3c([nH]c2=O)CCCC3=O)cc1	x	x	x	x	n	n
Cn1cnc([N+](=O)[O-])c1S(=O)(=O)c1ccc(Cl)cc1	n	18.4µM	u	n	n	0.316µM
Cc1cc(C)cc(N(CCC#N)C(=O)CSC2=Nc3ccccc3C3CC=NN23)c1 (centres undefined)	n	23µM	u	n	n	n
Cc1cccc(N2CCN(CC(=O)Nc3nccs3)CC2)c1C	n	16µM	n	n	n	n
CCN(Cc1ccncc1)Cc1c(O)ccc2cc(Br)ccc12	n	n	n	n	n	7.9µM
COC(=O)c1ccc(N2C(=O)CC(Sc3n[nH]c(C)n3)C2=O)cc1 (centres undefined)	n	u	n	n	n	13µM
O=C1NC[C@@H](Cc2cccc3ccccc23)N(CC2CCCCC2)C1=O	n	n	n	n	n	n
CC(=O)c1cccc(OCc2cc(C(=O)N3C[C@@H](C)O[C@@H](C)C3)no2)c1	n	u	n	n	n	10µM
SMILES	Mito fusion yeast	Nrf2 inh	A549 viability	mIDH1 inhibitor	TrxR1 substrate	rTrxR1 inhibitor
COc1ccc2c(c1)c(CC(=O)Nc1ccccc1OC)c(C)n2C(=O)c1ccc(Cl)cc1	n	n	n	n	n	n
N#CC(c1ccccn1)c1ncc(C(F)(F)F)cc1Cl (centres undefined)	n	n	n	n	n	n
O=C(Nc1ccc(OC(F)(F)F)cc1)N1CCN(c2ccnc3cc(Cl)ccc23)CC1	u	4.6µM	u	n	n	n
CC(C)(C)c1ccc(C(=O)Nc2ccc(C=C(C#N)C#N)cc2)cc1	n	n	n	n	n	3.16µM
CC(C)C(=O)N1CCN(c2nc(-c3ccccc3)c3c(c2C#N)CCCC3)CC1	n	12µM	u	n	n	n
COc1ccccc1C(=O)N1CCN(c2nc3cc(C)c(C)cc3cc2C#N)CC1	n	23.1µM	n	n	n	n
Cc1csc[n+]1CC(=O)c1ccc(I)cc1	x	x	x	x	n	n
COc1ccc2nccc(/C=C/c3ccc(N(C)C)cc3)c2c1	x	x	x	x	n	n[0.0914 µM]
COc1ccc(OC)c(NC(=O)c2c(NCc3cccs3)sc3c2CCCCC3)c1	x	x	n	n	n	u
CCOC(=O)N1CCc2c(sc(NCc3cccs3)c2C(=O)Nc2cc(Cl)ccc2OC)C1	x	x	n	n	n	n
O=C(NCCc1cccs1)c1ccc(Cn2c(SCc3ccccc3)nc3cccnc32)cc1	x	u	n	n	n	n
Cc1cc(C(=O)N/N=C/c2ccc(Br)o2)n[nH]1	n	u	n	n	n	n
CC(=O)ON(C(C)=O)c1ccc(/C=C2/C=Cc3ccccc32)cc1	x	x	x	x	n	u
Cc1cccc(-c2nnc(SCCC(=O)O)o2)c1	x	1.5µM	n	n	n[11.4 µM]	n
CCOc1cccc(C(=O)Nc2nc3c(s2)CC(C(C)(C)C)CC3)c1 (centres undefined)	x	u	n	n	n	n
C=C1C(=O)OC2C=C(CO)C3OC3C3OC3(C)CC(OC(=O)/C(=C/C)COC(C)=O)C12 (centres undefined)	x	23µM	u	n	n	n
Cc1c(Cn2cnc3c(cnn3C(C)(C)C)c2=O)cccc1C(F)(F)F	x	x	x	x	n	n
CCc1ccccc1N1CC(c2nc3ccccc3n2CCCCOc2ccccc2OC)CC1=O (centres undefined)	x	u	u	n	n	n
COc1cc(/C=C/c2ccnc3ccccc23)ccc1N(C)C	x	x	x	x	n	n
Cc1ccc(SCCNC(=O)c2ccc(C)c(S(=O)(=O)Nc3ccccc3C)c2)cc1	n	13µM	n	n	n	n
COc1ccc(C(=O)NC(=S)Nc2cccc(S(=O)(=O)N3CCOCC3)c2)cc1	n	n	n	n	n	u
COC(=O)c1ccc(Cn2c(=O)cc(C)c3c(C)nn(C)c32)cc1	x	u	n	n	n	n
COc1cc(NC(=O)CN2C(=O)CCc3cc(Br)ccc32)cc(OC)c1OC	x	x	n	n	n	n
CCC(=O)N1CCc2cc(S(=O)(=O)CCC(=O)N3CCN(c4cccc(C)c4)C(C)C3)ccc21 (centres undefined)	x	20.6µM	n	n	n	n
O=C(N/N=C/c1ccc([N+](=O)[O-])o1)C1CCCC1	n	16.4µM	u	n	n	u
O=C(NCCN1CCOCC1)c1ccc(Cl)c(Cl)c1	n	n	n	n	n	n
CCC(=O)N1N=C(c2c(-c3ccccc3)c3cc(Cl)ccc3[nH]c2=O)CC1c1ccco1 (centres undefined)	n	23µM	u	u	n	n
COc1ccc(NS(=O)(=O)c2cc(NC(=O)C3CC3)ccc2N2CCCCC2)cc1	n	16µM	n	n	n	n
CCOc1cc(/C=C\[N+](=O)[O-])ccc1OCC(=O)N1CCOCC1	n	u	u	n	n	8.9µM
COc1cc(C2CC(=O)N3CN(c4ccccc4C)CSC3=C2C#N)cc(OC)c1OC (centres undefined)	n	x	x	x	x	x

Bioassay records: PubChem, National Center for Advancing Translational Sciences (NCATS)
